Measured values from PubChem BioAssay (NCI).
Compounds without any hit were thinned out: in the full panel of roughly 83,000, 20% have a hit.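 Activity criterion: percent growth below 10, measured after cells in 96-well plates were exposed to a single compound concentration for 48 hours.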 Active and inactive are the calls of the source.

Columns and labels:
Assay in all cases: NCI-60 one-dose screen, 48 h (100 = growth as untreated, 0 = no growth, -100 = all killed)
Details in all cases: 10 µM unless noted
T-47D breast = test system: T-47D breast
BT-549 breast = test system: BT-549 breast
MDA-MB-435 melanoma = test system: MDA-MB-435 melanoma
SW-620 colon = test system: SW-620 colon
MCF7 breast = test system: MCF7 breast
HCT-116 colon = test system: HCT-116 colon
HCC-2998 colon = test system: HCC-2998 colon
KM12 colon = test system: KM12 colon

Measured: growth

Clc1ccc(-c2nc3ccc(/C(=N\N=C\c4ccccc4)c4ccccc4)cc3[nH]2)cc1
inactive: T-47D breast 70.7% | BT-549 breast 92.5% | MDA-MB-435 melanoma 88.9% | SW-620 colon 91.2% | MCF7 breast 78.3% | HCT-116 colon 84.5% | HCC-2998 colon 103% | KM12 colon 82.3%

COC[C@]12CC[C@@H](C)[C@H](C)[C@H]1C1=CC[C@@H]3[C@@]4(C)CCCNC(C)(C)[C@@H]4CC[C@@]3(C)[C@]1(C)CC2
inactive: T-47D breast 39.8% | BT-549 breast 66.1% | HCC-2998 colon 20.1% | KM12 colon 19.3%
active: MDA-MB-435 melanoma 9.61% | SW-620 colon -42.1% | MCF7 breast -33.2% | HCT-116 colon 5.39%

CN1CCN(Cc2ccc(NC(=O)c3cncc(C#Cc4cnc5ccc(NC6CCOCC6)nn45)c3)cc2C(F)(F)F)CC1
active: T-47D breast -66.2% | BT-549 breast -94.4% | MDA-MB-435 melanoma -70.2% | SW-620 colon -42.1% | MCF7 breast -60.3% | HCT-116 colon -79% | HCC-2998 colon -19.8% | KM12 colon -42.1%

C/C=C/C=C1\C[C@H]2CO[C@H](O2)C1=O
inactive: T-47D breast 98.4% | BT-549 breast 127% | MDA-MB-435 melanoma 101% | SW-620 colon 69.1% | MCF7 breast 67.1% | HCT-116 colon 82.3% | HCC-2998 colon 114% | KM12 colon 103%

O=c1oc2ccc(-c3ccc(F)cc3F)cc2c(=O)n1-c1ccc(F)c(F)c1
active: T-47D breast 9.12% | BT-549 breast -2.01% | MDA-MB-435 melanoma 3.43% | MCF7 breast 2.02% | HCT-116 colon 6.87% | KM12 colon 3.33%
inactive: SW-620 colon 12.7% | HCC-2998 colon 14.5%

Oc1ccc(-c2nnc(SCc3ccc(O)c4ncccc34)n2-c2ccccc2)cc1
inactive: T-47D breast 14.8% | BT-549 breast 26.9% | MDA-MB-435 melanoma 21.5% | SW-620 colon 16.4% | HCT-116 colon 12.7% | HCC-2998 colon 27.3% | KM12 colon 17.3%
active: MCF7 breast 2.53%

COc1ccc([C@H]2[C@H](O)C(=O)N2c2cc(OC)c(OC)c(OC)c2)cc1Cl
inactive: T-47D breast 69.9% | SW-620 colon 17.8% | HCC-2998 colon 13.8% | KM12 colon 11.3%
active: BT-549 breast 1.85% | MDA-MB-435 melanoma -0.621% | MCF7 breast 9.61% | HCT-116 colon 2.62%

COc1cnc2c(c1)C(=O)c1c-2n(CCCn2ccnc2)c(=O)c2cc(OC)c(OC)cc12
active: T-47D breast -61.3% | BT-549 breast -0.217% | SW-620 colon -77.7% | MCF7 breast -61.8% | HCT-116 colon -90.2%
inactive: MDA-MB-435 melanoma 20.5% | KM12 colon 27.1%

COc1ccc(/C=C/C(=O)c2nnn(-c3ccc(C(=O)O)cc3)c2C)cc1OC
inactive: T-47D breast 96.8% | BT-549 breast 95.7% | MDA-MB-435 melanoma 101% | SW-620 colon 110% | MCF7 breast 86.3% | HCT-116 colon 91.6% | HCC-2998 colon 106% | KM12 colon 101%

COc1ccc([C@@H]2[C@@H](O)C(=O)N2c2cc(OC)c(OC)c(OC)c2)cc1Cl
active: BT-549 breast -9.18% | MDA-MB-435 melanoma -8.49% | HCT-116 colon 2.44% | HCC-2998 colon 8.34%
inactive: T-47D breast 103% | SW-620 colon 17.9% | MCF7 breast 11.5% | KM12 colon 13.2%

CS(=O)c1nccc(-c2c(-c3ccc(F)c(OCc4ccccc4)c3)nc3sccn23)n1 (stereo not drawn)
inactive: BT-549 breast 109% | MDA-MB-435 melanoma 104% | SW-620 colon 87.9% | HCT-116 colon 63.6% | HCC-2998 colon 50.4% | KM12 colon 77%
active: T-47D breast -11.6% | MCF7 breast -44.7%

CS(=O)(=O)c1nccc(-c2c(-c3ccc(F)c(OCc4ccccc4)c3)nc3sccn23)n1
active: BT-549 breast -0.34%
inactive: T-47D breast 18.5% | MDA-MB-435 melanoma 101% | SW-620 colon 100% | MCF7 breast 16.5% | HCT-116 colon 38% | HCC-2998 colon 32.2% | KM12 colon 96.5%

CCN1C(=O)N(CC)C2SC(N/N=C/c3ccc(OC)cc3)=NC21 (stereo not drawn)
active: MDA-MB-435 melanoma 0.665% | HCT-116 colon 6.83%
inactive: T-47D breast 80.9% | BT-549 breast 18.9% | SW-620 colon 20.2% | MCF7 breast 15.2% | HCC-2998 colon 13.5% | KM12 colon 13.9%

CCN1C(=O)N(CC)C2SC(N/N=C/c3ccccc3F)=NC21 (stereo not drawn)
inactive: T-47D breast 61.9% | SW-620 colon 19% | MCF7 breast 16.2% | HCT-116 colon 13.6% | HCC-2998 colon 17.1% | KM12 colon 11.8%
active: BT-549 breast -20.1% | MDA-MB-435 melanoma -53.5%

CCN1C(=O)N(CC)C2C1NN=C1SC(c3ccccc3)=CC(=O)N12 (stereo not drawn)
inactive: T-47D breast 42.1% | SW-620 colon 18.3% | MCF7 breast 17.7% | HCT-116 colon 14.9% | HCC-2998 colon 21.1% | KM12 colon 27.2%
active: BT-549 breast -4.35% | MDA-MB-435 melanoma -33.3%

Cc1[nH]nc2ccc(-c3nc4cnc(N5CCN(C)CC5)cn4c3Nc3ccc(F)cc3Br)cc12
inactive: T-47D breast 38.9% | BT-549 breast 91.1% | MDA-MB-435 melanoma 30.7% | SW-620 colon 32.8% | MCF7 breast 15.5% | HCT-116 colon 11% | HCC-2998 colon 69.8% | KM12 colon 59.3%

COc1ccc(N)cc1C(=O)Nc1cccc(-c2cc(=O)c3c(OC)c(OC)c(OC)cc3o2)c1
inactive: T-47D breast 41.7% | BT-549 breast 51.2% | MDA-MB-435 melanoma 77.4% | SW-620 colon 91.4% | MCF7 breast 45.2% | HCT-116 colon 65.5% | HCC-2998 colon 55.3% | KM12 colon 63.6%

O=c1[nH]c(CCl)nc2c1cnn2-c1ccccc1
inactive: T-47D breast 95.2% | BT-549 breast 94.1% | MDA-MB-435 melanoma 104% | SW-620 colon 102% | MCF7 breast 79.5% | HCT-116 colon 94.9% | HCC-2998 colon 105% | KM12 colon 101%

COc1ccc(S(=O)(=O)n2cc(C=O)c3ccccc32)c(OC)c1
inactive: T-47D breast 65.6% | BT-549 breast 64.2% | MDA-MB-435 melanoma 29.6% | SW-620 colon 35.4% | MCF7 breast 25.5% | HCT-116 colon 15.4% | HCC-2998 colon 110% | KM12 colon 95.4%

CC(=O)NC(C)(C)C(=O)N[C@@H](C)C(=O)NC(C)(C)C(=O)N[C@@H](C)C(=O)NC(C)(C)C(=O)N[C@@H](C)C(=O)N[C@@H](CCC(N)=O)C(=O)NC(C)(C)C(=O)N[C@H](C(=O)NC(C)(C)C(=O)NCC(=O)N[C@@H](CC(C)C)C(=O)NC(C)(C)C(=O)N1CCC[C@H]1C(=O)N[C@H](C(=O)NC(C)(C)C(=O)NC(C)(C)C(=O)N[C@@H](CCC(N)=O)C(=O)N[C@@H](CCC(N)=O)C(=O)N[C@H](CO)CC1CCCCC1)C(C)C)C(C)C
active: BT-549 breast -4.41% [5 µM] | MDA-MB-435 melanoma 9.46% [5 µM]
inactive: T-47D breast 25% [5 µM] | SW-620 colon 37.1% [5 µM] | MCF7 breast 17.2% [5 µM] | HCT-116 colon 49.3% [5 µM] | HCC-2998 colon 49.9% [5 µM] | KM12 colon 63.3% [5 µM]

CC(=O)Nc1cccc(-n2cnc3cc(-c4ccc(O)cc4)ccc32)c1
inactive: T-47D breast 27.7% | BT-549 breast 49.2% | SW-620 colon 19.4% | MCF7 breast 31.4% | HCT-116 colon 20.8% | HCC-2998 colon 79.6% | KM12 colon 20.6%
active: MDA-MB-435 melanoma -17.7%

CN(C)C(=O)C1=NC(CO)C(=O)N(c2ccc(Cl)cc2)N1 (stereo not drawn)
inactive: T-47D breast 98.6% | BT-549 breast 99.2% | MDA-MB-435 melanoma 106% | SW-620 colon 103% | MCF7 breast 95.6% | HCT-116 colon 88.3% | HCC-2998 colon 109% | KM12 colon 98.2%

N#Cc1c(-c2ccccc2)cc(-c2c[nH]c3ccccc23)nc1-c1c[nH]c2ccccc12
inactive: T-47D breast 86.7% | BT-549 breast 94.7% | MDA-MB-435 melanoma 103% | SW-620 colon 102% | MCF7 breast 95% | HCT-116 colon 103% | HCC-2998 colon 93.6% | KM12 colon 103%

CN1C(=O)N(C)C2Nn3c(s/c(=C\c4ccccn4)c3=O)=NC21 (stereo not drawn)
inactive: T-47D breast 102% | BT-549 breast 103% | MDA-MB-435 melanoma 99.2% | SW-620 colon 105% | MCF7 breast 89.3% | HCT-116 colon 100% | KM12 colon 106%

COc1ccc(-c2oc3cc(O)cc(O)c3c(=O)c2OC)cc1O
active: MDA-MB-435 melanoma -34.3%
inactive: T-47D breast 22.6% | BT-549 breast 40.3% | SW-620 colon 29.6% | MCF7 breast 25.8% | HCT-116 colon 12.4% | KM12 colon 26.2%

CC(=O)c1sc(Nc2cccc(Nc3nc(C)c(C)s3)c2)nc1C
inactive: T-47D breast 13.3% | BT-549 breast 46.2% | MDA-MB-435 melanoma 59.1% | SW-620 colon 62.5% | MCF7 breast 61.7% | HCT-116 colon 44.2% | KM12 colon 60.2%

CCN1C(=O)N(CC)C2SC(N/N=C/c3cccs3)=NC21 (stereo not drawn)
active: BT-549 breast -40% | MDA-MB-435 melanoma -31.7% | HCT-116 colon 3.01% | KM12 colon 6.21%
inactive: T-47D breast 68.8% | SW-620 colon 19.8% | MCF7 breast 17.3%

C/C(=N/Nc1nc(N/N=C(/C)c2ccc([N+](=O)[O-])cc2)nc(N2CCOCC2)n1)c1ccc([N+](=O)[O-])cc1
inactive: T-47D breast 54.9% | BT-549 breast 67.3% | MDA-MB-435 melanoma 85% | SW-620 colon 95.5% | MCF7 breast 74.1% | HCT-116 colon 70.6% | KM12 colon 82.2%
